Data as given in PubChem BioAssay AID2108 (National Center for Advancing Translational Sciences (NCATS), 2009).
Results filed as inconclusive are left out. Calls come from the whole dose curve; as a rule, active = well fitted curve in the direction sought with a large enough effect; inconclusive = small, poorly fitted or top-dose-only effect, or effect the other way, or another doubt; inactive = no such curve, though single readings can be large or run the other way.

What follows are compounds tested against Alpha-galactosidase A (Homo sapiens) (UniProt P06280) (assay: Confirmation of Inhibitors of Human alpha-Galactosidase Using Spleen Homogenate). Conditions: alpha-galactosidase enzyme activity; series mostly up to 56.2 µM; activity change: at the top concentration.
Text: NIH Chemical Genomics Center [NCGC]
NIH Molecular Libraries Probe Production Centers Network [MLPCN]
Assay Submitter (PI): Wei Zheng
Alpha-galactosidase is a homodimeric glycoprotein that hydrolyzes the terminal alpha-galactosyl moieties from glycolipids and glycoproteins. Deficiency of this enzyme results in Fabry Disease with progressive accumulation of globotriaosylceramide and other glycosphingolipids in vascular endothelial cells that causes renal failure, myocardial infarction and stroke, and premature death in patients. It has been reported that the improper folding and trafficking of alpha-galactosidase resulting from genetic mutations may account for a significant number of Fabry patients. […] We optimized this alpha-galactosidase assay in 1536-well plate format for identification of novel small molecule inhibitors or activators with structures other than the sugar analogs in order to develop new pharmacological chaperones. In particular, this assay is directed towards discovering compounds active in more natural setting, tissue homogenate, that may have been missed by screens of the purified enzyme under more stringent conditions. This assay attempted to confirm hits from the primary screening.
NCGC Assay Protocol Summary:
This is a fluorogenic enzyme assay with 4-methylumbelliferyl-alpha-D-galactopyranoside as the substrate and human spleen homogenate containing alpha-galactosidase as the enzyme preparation. Upon hydrolysis of this fluorogenic substrate, the resulting product, 4-methylumbelliferone (which excites at 365 nm and emits at 440 nm) can be detected by a fluorescence plate reader. Data were normalized to the controls for basal activity (without enzyme) and 100% activity (with enzyme). The AC50 values were determined from concentration-response data modeled with the standard Hill equation.
Assay buffer: 50 mM citric acid (titrated with potassium phosphate to pH 5.0), 0.01% Tween-20 (pH 5.0 is an optimal condition for this enzyme assay)
1536-well assay protocol for the alpha-galactosidase from human spleen homogenate:
(1) Add 2 ul/well spleen homogenate (1 ug)
(2) Add 23 nL compounds in DMSO solution. The final titration was 0.5 nM to 58 uM.
(3) Add 2 ul of substrate (1 mM final)
(4) Incubate at 37C for 40 min
(5) Add 2 ul stop solution (1M NaOH and 1M Glycine mixture, pH 10)
(6) Detect the assay plate in a ViewLux plate reader (PerkinElmer) with Ex=365 nm and Em=440nm.
Keywords: Alpha-galactosidase, Fabry Disease, pharmacological chaperone, chaperone therapy, high throughput screening, alpha- galactosidase inhibitor, MLSMR, MLSCN, NIH Roadmap, qHTS and NCGC
Note: 0% is about no effect.

Chain of Alpha-galactosidase A (Homo sapiens) (P06280 32-429 limits assumed): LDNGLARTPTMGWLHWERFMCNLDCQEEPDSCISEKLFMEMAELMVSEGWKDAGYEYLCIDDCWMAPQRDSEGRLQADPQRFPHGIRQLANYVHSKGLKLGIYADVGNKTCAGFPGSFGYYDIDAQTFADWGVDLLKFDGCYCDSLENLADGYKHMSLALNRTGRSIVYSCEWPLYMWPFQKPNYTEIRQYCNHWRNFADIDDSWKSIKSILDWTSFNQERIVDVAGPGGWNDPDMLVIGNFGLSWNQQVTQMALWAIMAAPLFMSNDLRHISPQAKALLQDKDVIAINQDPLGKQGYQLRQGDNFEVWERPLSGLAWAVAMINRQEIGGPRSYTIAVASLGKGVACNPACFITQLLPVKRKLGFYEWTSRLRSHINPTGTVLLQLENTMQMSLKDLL

Activity change, inactive:
O=C(O)Cc1sc(-c2cc3ccccc3oc2=O)nc1-c1ccc(-c2ccccc2)cc1 -0.387%
COC(=O)c1ccccc1S(=O)(=O)N1CCOCC1 -15.4%
COc1cccc2cc(-c3nc4c(s3)CCc3ccccc3-4)c(=O)oc12 8.58%
O=C(c1ccc2ccccc2c1)N1CCN(S(=O)(=O)c2ccccc2)CC1 4.96%
CC(=O)Nc1ccc(S(=O)(=O)/N=C2/NC(=O)/C(=C\c3ccco3)S2)cc1 -1.55% [at 23.6 µM]
O=S(=O)(c1cccc(Cl)c1)N1CCOCC1 1.69%
CC(N=C(NC#N)Nc1ccncc1)C(C)(C)C (stereo not given) -1.81%
CCCC1(C)Nc2ccccc2-c2nc3ccccc3n21 (stereo not given) 18.5% [at 23.6 µM]
COc1ccc(-n2cc(CNCCc3ncc(C)[nH]3)c(-c3ccccc3Cl)n2)cc1 -2.96%
O=C(Nc1nnc(-c2cccc(F)c2)s1)Nc1ccccc1F 13.6%
Clc1ccc(Nc2ncnc3ccc(Br)cc23)cc1 -6.43% [at 23.6 µM]
O=C(NCCCN1CCOCC1)c1cccs1 -1.58% [at 23.6 µM]
Cc1cc(C)c(C(=O)Cn2cnc3cc([N+](=O)[O-])ccc3c2=O)cc1C 11.1% [at 23.6 µM]
Cc1ccc2c(c1)c1ncnc(N3CCC4(CC3)OCCO4)c1n2C 18.8% [at 23.6 µM]
CCc1sc(-c2cc3ccc(O)cc3oc2=O)nc1-c1cc(C)ccc1C 16.4%
Cc1noc(C)c1S(=O)(=O)N(CC(=O)N1CCc2ccccc21)c1ccc(C(C)C)cc1 2.56%
O=S(=O)(c1ccccc1)N1CCN(Cc2ccccc2)CC1 -2.74%
CC(C)(C)c1ccc(OCC(=O)NC(Cc2c[nH]c3ccccc23)C(=O)O)cc1 (stereo not given) -12.9%
Cc1ccc(S(=O)(=O)N(C)C)cc1NC(=O)COC(=O)Cc1ccc(Br)cc1 2.93%
N#Cc1c(-c2ccc(F)cc2)cc(-c2cccnc2)nc1N 14.5%
O=c1ccc2cc(O)c(O)cc2o1 5.16%
COc1ccccc1N1CCN(C(c2cccs2)C(C)NC(=O)c2cccs2)CC1 (stereo not given) 0.409% [at 23.6 µM]
C(=C\c1ccc2ccccc2n1)/c1ccc2c(c1)OCO2 22.9%
O=C(Nc1ccc(OCC(=O)N2CCN(S(=O)(=O)c3ccccc3)CC2)cc1)c1ccco1 2.43%
CCOC(=O)c1ccc(NC(=O)c2ccccc2)cc1 5.58% [at 23.6 µM]
Cc1ccc(-c2nc(-c3cc4cc(Cl)ccc4oc3=O)sc2C)cc1 9.45%
Cn1c(=O)c2sccc2n2c(CCCC(=O)Nc3ccc(F)c(F)c3)nnc12 -2.29%
Cc1nc(-n2nnc(CO)c2CO)nc2c1CCC2 8.66%
CCCn1c(=O)c2c(C(F)(F)F)cc(-c3cccs3)nc2n(CCC)c1=O 19.4%
O=C(CC(c1ccccc1)c1cc(Br)ccc1O)NCCN1CCOCC1 (stereo not given) 5.29% [at 23.6 µM]
CCc1sc(-c2cc3ccc(O)cc3oc2=O)nc1-c1ccc(C)cc1 23.7%
C[C@H](NC(=O)/C(C#N)=C/c1ccc(O)c(O)c1)c1ccccc1 3.29%
COc1ccc(/C=C/c2nnc(NC(C)=O)s2)cc1 8.15%
COc1ccc(/C=C/c2nnc(NC(=O)CSc3ccc(C)cc3)s2)cc1 23.5%
CC(=O)Nc1c(S(=O)(=O)c2ccccc2)c2nc3ccccc3nc2n1Cc1ccccc1 48.2%
N#Cc1c(-c2ccccc2)nc(SCc2nc(N)nc(N3CCCCC3)n2)[nH]c1=O 6.63%
COC(=O)CSc1ccc(C#N)c(SCC(=O)OC)c1 7.51% [at 23.6 µM]
O=S(=O)(c1cccnc1)N1CCOCC1 5.38%
O=C1CCCC/C1=C\Nc1ccc(O)cc1 -3.18%
CC(C)C[C@H](NC(=O)c1nc[nH]c1C(=O)NCC(=O)OCc1ccccc1)C(=O)OC(C)(C)C -4.74%
